Screens as filed in PubChem BioAssay.
Compounds with a hit are over-represented: about 2.3% of the library has one in this group of screens.
MEKK3 PB1 HTS = modulators of MEKK3-MEK5 PB1 binding, primary screen, biochemical, wildtype MEKK3, multiplex bead flow cytometry, Alexa488-MEK5; bead-based flow cytometry, Alexa488-MEK5 binding to MEKK3; actives lie on both sides; 0 = blocked by unlabeled MEK5, 100 = vehicle; AID 1529, 2009; 290,000 tested, 1.4% active; Mitogen-activated protein kinase kinase kinase 3 (Homo sapiens), Q99759; binding response (% of control), % at 10 µM;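 active means binding response more than 3 SD above or below the average of its plate-row segment, actives on both sides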;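 further: Alexa488 bead fluorescence after subtracting the streptavidin-only scavenger bead signal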
Target sequence (Q99759 whole entry, looked up): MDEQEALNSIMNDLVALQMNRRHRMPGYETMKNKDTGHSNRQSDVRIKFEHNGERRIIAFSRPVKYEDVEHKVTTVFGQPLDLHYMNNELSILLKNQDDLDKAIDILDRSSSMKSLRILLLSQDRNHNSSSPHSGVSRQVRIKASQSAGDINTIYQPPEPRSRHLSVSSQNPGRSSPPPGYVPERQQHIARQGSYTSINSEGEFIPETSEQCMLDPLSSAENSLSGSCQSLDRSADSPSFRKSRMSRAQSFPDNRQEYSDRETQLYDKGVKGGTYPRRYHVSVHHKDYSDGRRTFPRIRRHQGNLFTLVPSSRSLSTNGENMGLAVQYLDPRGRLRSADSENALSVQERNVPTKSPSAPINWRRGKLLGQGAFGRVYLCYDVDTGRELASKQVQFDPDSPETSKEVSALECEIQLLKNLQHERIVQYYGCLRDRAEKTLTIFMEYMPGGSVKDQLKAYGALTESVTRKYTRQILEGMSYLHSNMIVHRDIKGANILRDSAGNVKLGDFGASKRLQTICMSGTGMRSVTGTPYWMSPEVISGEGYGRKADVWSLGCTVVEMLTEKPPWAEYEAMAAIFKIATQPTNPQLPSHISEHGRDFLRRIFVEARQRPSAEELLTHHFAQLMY
UBC13 inh = UBC13 polyubiquitin chain formation inhibitors, primary screen, biochemical, TR-FRET, uHTS | inhibition, % at 20 µM | 330,000 tested, 0.47% active | Ubiquitin-conjugating enzyme E2 N (Homo sapiens), P61088 | AID 485273, 2010; in the data active means inhibition above about 45%, passing the limit was not always enough
MEKK2 mut-MEK5 = MEK5 binding signal on mutant MEKK2 PB1, primary screen, biochemical, multiplex bead flow cytometry, Alexa488-MEK5; Alexa488-MEK5 binding to MEKK2 mutant; 290,000 tested, 0.35% active; percent response, % at 10 µM; in the data active means percent response above about 24%, passing the limit was not always enough
MEKK2 WT-MEK5 = modulators of MEK5 binding to wildtype MEKK2, primary screen, biochemical, multiplex bead flow cytometry, Alexa488-MEK5. 290,000 tested, 1.1% active. binding response (% of control), % at 10 µM. AID 1531, 2009. Alexa488-MEK5 binding to MEKK2 WT; actives lie on both sides. Mitogen-activated protein kinase kinase kinase 2 (Homo sapiens), Q9Y2U5; in the data active means binding response below about 67% or above about 130%
MEKK2wt confirm = modulators of MEK5 binding to wildtype MEKK2, confirmation, biochemical, single concentration, multiplex bead flow cytometry. 5,900 tested, 2.4% active. AID 1892, 2009. Alexa488-MEK5 binding to MEKK2 WT; actives lie on both sides. binding response (% of control), % at 10 µM. shares compounds with MEKK3 PB1 HTS; in the data active means binding response below about 16% or above about 210%; inactive means in between
MEKK2mut confirm = mutant MEKK2 PB1-MEK5 binding signal retest – biochemical, single concentration, multiplex bead flow cytometry, confirmation; shares compounds with MEKK3 PB1 HTS; Alexa488-MEK5 binding to MEKK2 mutant; percent response, % at 10 µM; 5,900 tested, 2% active; AID 1893, 2009; in the data active means percent response mostly above about 71%, no sharp cut-off; inactive means mostly below about 38%;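 further: higher means compound restores mutant binding toward wildtype level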
MEKK3 confirm = MEKK3 wild-type PB1 binding to MEK5, inhibitors, confirmation, biochemical, bead multiplex flow cytometry, single concentration, wildtype | shares compounds with MEKK3 PB1 HTS | 5,900 tested, 1.8% active | binding response (% of control), % at 10 µM | Alexa488-MEK5 binding to MEKK3; hits give low values | AID 1894, 2009;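 active means binding response below 72% of control, or above a set upper limit, though filed actives all read lower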;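 further: 100% = DMSO only wells and 0% = binding blocked by excess unlabeled MEK5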
* hit, by the source's call; . = not tested or not shown; [ ] = remark or other dose.

SMILES	MEKK3 PB1 HTS	UBC13 inh	MEKK2 mut-MEK5	MEKK2 WT-MEK5	MEKK2wt confirm	MEKK2mut confirm	MEKK3 confirm
CCN(CC)S(=O)(=O)c1cc(C(=O)OCC(=O)Nc2cccc(C)c2C)ccc1F	129.0*	-1.6	0.0	103.0	94.0	1.0	100.0
FC(F)(F)c1cc(N2CCN(Cc3ccccc3)CC2)c2ccccc2n1	75.0*[inhibitor]	11.0	-13.0	84.0	95.0	-7.0	95.0
CC(=O)Nc1ccc(C(=O)OCC(=O)Nc2c(F)cccc2F)cc1	104.0	1.0	0.0	102.0	.	.	.
CCN1C(=O)C(CC(=O)Nc2ccc(F)cc2)N(CCCN2CCN(c3ccc(F)cc3)CC2)C1=S (configuration not stated)	107.0	7.6	25.0	143.0*	133.0	25.0	108.0
CCc1cc(Cn2nc(-c3ccccc3)cc2C(=O)NCc2ccccc2OC)on1	.	8.2	.	.	.	.	.
Cc1cc2nnc(SCC(=O)NCC3CCCO3)n2c2ccccc12 (configuration not stated)	93.0	-13.2	-11.0	87.0	.	.	.
Cn1nc(-c2ccc(Cl)cc2)cc1NC(=O)CC(C)(C)CC(=O)O	129.0*	-6.9	26.0	124.0	96.0	-3.0	93.0
CC(=O)OCCCNc1cc(Sc2ccc(Cl)cc2)c2nonc2c1[N+](=O)[O-]	132.0*	.	0.0	104.0	95.0	0.0	95.0
Cc1ccc(C(=O)Nc2ccc(Cl)cn2)cc1	99.0	5.0	1.0	97.0	.	.	.
COc1ccc(NC(=O)N(Cc2cc3cc(C)ccc3[nH]c2=O)CC2CCCO2)cc1 (configuration not stated)	130.0*	6.9	30.0	119.0	-4.0*[inhibitor]	-2.0	86.0
CCCc1cc(=O)[nH]c(SCC(=O)Nc2nc(-c3ccccc3)cs2)n1	108.0	1.6	-3.0	99.0	.	.	.
CN(C)CCOc1ccccc1Cc1ccccc1	78.0	17.8	-2.0	-18.0*	.	.	.
COc1ccc(NC(=O)N2CCN(c3ccc([N+](=O)[O-])cc3)CC2)cc1OC	45.0*[inhibitor]	-27.4	-13.0	56.0	87.0	-2.0	80.0
Nc1cccc(-c2nc3cc(S(=O)(=O)c4ccc5oc(-c6cccc(N)c6)nc5c4)ccc3o2)c1	69.0*[inhibitor]	-6.3	-27.0	71.0	86.0	-18.0	92.0
COc1ccc(OCC(=O)N/N=c2\oc3c(OC)cccc3cc2C(N)=O)cc1	87.0	14.6	-4.0	87.0	.	.	.
CC(C)CNC(=S)N(CCCO)Cc1cc2cc3c(cc2[nH]c1=O)OCO3	111.0	-8.9	5.0	111.0	.	.	.
COc1cccc(NC(=S)NCc2ccc3c(c2)cc(C)n3C)c1	84.0	.	-14.0	86.0	.	.	.
Cc1[nH]c(SCC(=O)c2c(N)n(C)c(=O)n(C)c2=O)nc1Cc1ccccc1	.	-2.1	.	.	.	.	.
C(=C\c1nc(N2CCCC2)c2ccccc2n1)/c1ccccc1	107.0	6.3	30.0	158.0*	153.0	39.0	111.0
COc1cc(/C=N/OCC(=O)Nc2ccc(OC(F)F)cc2)ccc1OCc1ccccc1	135.0*	4.1	-1.0	108.0	99.0	-7.0	101.0
Cc1ccc(C(=O)Nc2ccccc2C(=O)N2CCOCC2)cc1[N+](=O)[O-]	101.0	0.0	3.0	105.0	.	.	.
O=C(CSc1ccc(-c2nc3ccccc3[nH]2)cn1)Nc1ccc(S(=O)(=O)NC2CC2)cc1	165.0*	4.5	1.0	112.0	102.0	0.0	98.0
CCOc1ccc(-n2c(=O)c3sccc3n(CC(=O)Nc3cccc(OC)c3)c2=O)cc1	70.0	10.6	-20.0	66.0	.	.	.
COc1cc(C(=O)NCCC(=O)NCCN2CCCCCC2)cc(OC)c1OC	111.0	21.4	24.0	143.0*	133.0	16.0	104.0
NC(=O)NC(=O)COC(=O)c1cccnc1Nc1ccccc1F	65.0*[inhibitor]	21.8	-49.0	62.0*[inhibitor]	107.0	2.0	107.0
SMILES	MEKK3 PB1 HTS	UBC13 inh	MEKK2 mut-MEK5	MEKK2 WT-MEK5	MEKK2wt confirm	MEKK2mut confirm	MEKK3 confirm
CCOC(=O)CC(=O)CSc1nc(-c2cccnc2)ccc1C#N	98.0	-3.3	1.0	100.0	.	.	.
COc1ccc2oc(C(=O)Nc3ccc(S(=O)(=O)N(C)C4CCN(C)CC4)cc3)c(C)c2c1	107.0	39.5	17.0	157.0*	159.0	28.0	105.0
COC(=O)c1ccc(N2CCN(C)CC2)c(NC(=O)c2cccs2)c1	100.0	2.9	-1.0	98.0	.	.	.
Cc1ccc(S(=O)(=O)NC(C(=O)OCC(=O)NC2CCS(=O)(=O)C2)C(C)C)cc1 (configuration not stated)	100.0	7.4	-3.0	101.0	.	.	.
O=c1cc(CSc2ccccc2)nc(-c2ccncc2)[nH]1	46.0*[inhibitor]	-3.1	-15.0	61.0	100.0	8.0	100.0
COC(=O)Nc1nn(Cc2ccccc2F)cc1Br	74.0*[inhibitor]	-10.7	-10.0	82.0	104.0	8.0	104.0
Cc1c(C)n(Cc2ccccc2)c2ccc(C(=O)OCCCN(C)C)cc12	105.0	31.2	-2.0	158.0*	151.0	39.0	104.0
O=C(CSc1nc(-c2cccs2)cc(C(F)(F)F)n1)Nc1cc(OCC(F)(F)C(F)F)cc([N+](=O)[O-])c1	99.0	-33.0	0.0	117.0	.	.	.
C#CCOCCOCCOCCNc1nc(N2CCN(C(=O)[C@H]([C@@H](C)O)n3cc(CCCCN)nn3)CC2)nc(N2CCN(C(=O)[C@H](CCCCN)n3cc(CCC(=O)O)nn3)CC2)n1	.	1.3	.	.	.	.	.
S=C(NCCCN1CCOCC1)NC1CC1	99.0	2.0	0.0	102.0	.	.	.
O=C(Oc1c(CN2CCOCC2)cc(Cl)c2cccnc12)c1ccccc1Br	99.0	-12.7	-1.0	99.0	.	.	.
Fc1ccc(C2=NN(c3ccccc3)C(c3ccco3)C2)cc1 (configuration not stated)	95.0	15.7	-9.0	85.0	.	.	.
O=C(Nc1ccc(Cl)cc1C(=O)N1CCCC1)c1cccc([N+](=O)[O-])c1	100.0	0.7	5.0	102.0	.	.	.
O=C(N/N=C\C=C\c1ccco1)c1cc(-c2ccc3ccccc3c2)n[nH]1	132.0*	19.0	0.0	100.0	90.0	-9.0	99.0
CCN1CCN(Cc2ccc(NC(=O)c3ccc(C)c(NC(=O)c4csc(-c5ccncc5)n4)c3)cc2C(F)(F)F)CC1	101.0	24.4	9.0	141.0*	172.0	38.0	104.0
CCCCCC[N+](C)(C)CCSSCC[N+](C)(C)CCCCCC	87.0	14.8	-8.0	96.0	.	.	.
COC(=O)CCC(C)N1CCC(Oc2ccc(C(=O)N3CCCC3)cc2)CC1 (configuration not stated)	104.0	2.1	2.0	104.0	.	.	.
